AT treatment: potential ataxia-telangiectasia treatments restoring KAP-1 phosphorylation; F2112 A-T fibroblasts, KAP-1 phosphorylation AlphaLISA; neocarzinostatin DNA damage 30 min before lysis; Potency, µM (series often up to 57.5 µM), for inactives: top-dose activation, hits mostly activators; actives 0.19% (n = 320,000); note: potency is the fitted concentration of half-maximal effect; % of control where 0% means no effect; nearly all actives have a fitted effect of over 45% in size
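hTERT-immortalized A-T patient fibroblasts (F2112), 500 cells/well in OPTI-MEM, 1% FBS, got compounds for 60 min, then NCS for 30 min at 37C. Lysates were then assayed for phospho-KAP-1 by AlphaLISA (anti-pKAP1 donor, anti-KAP1 acceptor beads), 6 hr at 25C.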
ASM inhibitor: blocks human secretory acid sphingomyelinase; P17405; placental ASM, HMU-PC fluorogenic substrate, 60 min; Potency, µM (top dose mostly 57.5 µM), for inactives: at the top dose activity change, negative = inhibition, hits mostly inhibitors; actives 0.006% (n = 340,000); AID 504937; note: potency is the fitted concentration of half-maximal effect
Target sequence (P17405 47-631 limits assumed): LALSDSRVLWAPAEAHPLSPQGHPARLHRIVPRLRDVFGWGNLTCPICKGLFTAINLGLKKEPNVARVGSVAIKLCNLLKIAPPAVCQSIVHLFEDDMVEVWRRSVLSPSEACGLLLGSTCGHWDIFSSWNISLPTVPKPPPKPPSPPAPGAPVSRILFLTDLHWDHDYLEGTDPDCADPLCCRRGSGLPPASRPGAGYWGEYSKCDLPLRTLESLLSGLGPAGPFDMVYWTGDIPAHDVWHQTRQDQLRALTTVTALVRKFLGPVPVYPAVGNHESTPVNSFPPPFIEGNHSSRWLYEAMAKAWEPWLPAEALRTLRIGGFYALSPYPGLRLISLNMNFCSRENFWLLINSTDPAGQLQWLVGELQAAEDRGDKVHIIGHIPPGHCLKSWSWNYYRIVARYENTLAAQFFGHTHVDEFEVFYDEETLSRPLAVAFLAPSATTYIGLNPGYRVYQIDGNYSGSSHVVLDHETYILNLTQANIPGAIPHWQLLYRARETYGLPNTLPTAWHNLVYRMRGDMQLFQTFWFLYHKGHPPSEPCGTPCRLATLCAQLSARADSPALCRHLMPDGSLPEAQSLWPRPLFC
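Fluorescence read-out (Ex 386 nm, Em 447 nm) after stopping the reaction at pH 10. Enzyme: ASM from human placenta; substrate HMU-PC0, 9 uM final; 60 min, 37 °C. Compound preincubation 10 min, ambient temperature.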
TRPV1 PAM: enhances activation of the human vanilloid receptor TRPV1; TRPV1-expressing cells, Fluo-8 calcium influx, capsaicin EC20 potentiation; potentiation, % at 8.33 µM; actives 0.02% (n = 320,000); in the data active = potentiation above about 80%; inconclusive = between about 30% and that limit; note: 0% is about no effect
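Cells expressing TRPV1 were dye-loaded with Fluo-8 and read kinetically: 10 s baseline, 3 min after compound (agonist portion), then 2 min after EC20 capsaicin (allosteric enhancer portion). Calcium-bound dye fluorescence at 480/520 nm.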
TRPV1 agonist: human TRPV1 agonism; Q8NER1; TRPV1-expressing cells, Fluo-8 calcium influx, agonist mode; activation, % at 8.33 µM; actives 0.19% (n = 320,000); AID 540275; in the data active = activation above about 80%; inconclusive = between about 30% and that limit; note: 0% is about no effect
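Cells expressing TRPV1 were dye-loaded with Fluo-8 and read kinetically: 10 s baseline, 3 min after compound (agonist portion), then 2 min after EC20 capsaicin (allosteric enhancer portion). Calcium-bound dye fluorescence at 480/520 nm.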
PTAP TSG101 blk: blocks PTAP/TSG101 interaction to inhibit HIV-1 budding | Fluorescence polarization, FITC-PTAP peptide / Tsg101 binding | Potency, µM (doses to about 115 µM), for the others: top-dose activity change, negative = inhibition, usual class: inhibitors | 340,000 tested, under 10 active; active = well fitted inhibition curve with a large enough effect in the main read-out, with a control signal flat, not every such curve was filed as active; inconclusive = small, poorly fitted or top-dose-only effect, or effect the other way, or a change in a side signal; inactive = no such curve, though single readings can be large or run the other way; note: potency is the fitted concentration of half-maximal effect; % of control where 0% means no effect
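Fluorescence anisotropy tracks displacement of a FITC-tagged PTAP peptide (50 nM) from the Tsg101 binding domain (10 uM), following a 20 min room-temperature incubation at pH 7.5.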
Numbers without * were called inactive; i = inactive; ? = inconclusive; . = not tested or not shown; [ ] = dose if it differs, or a comment. Rows were chosen to be rich in hits. Some 0.37% of all compounds tested hit in one or more screens of this group. Unless noted, calls come from the whole dose curve; as a rule, active = well fitted curve in the direction sought with a large enough effect; inconclusive = small, poorly fitted or top-dose-only effect, or another doubt; inactive = no such curve, though single readings can be large; an effect the other way counts as inactive or inconclusive.

SMILES	AT treatment	ASM inhibitor	TRPV1 PAM	TRPV1 agonist	PTAP TSG101 blk
O=C(Cc1ccc(F)cc1)NCCc1ccc(F)cc1	.	2%	6	-6	-1%
O=C(Cn1c(=O)n(Cc2ccc(F)cc2)c(=O)c2sc3ccccc3c21)Nc1ccc(F)cc1F	.	.	8	-6	.
Cn1c2cc(B(O)O)sc2c2cnn(Cc3ccc(F)cc3F)c(=O)c21	3%	.	.	.	.
O=C(NCCSCc1ccccc1)c1ccc(F)cc1	2%	6%	-21	81*	1%
FC(F)(F)c1cccc(OCC2CNC(=S)O2)c1 (stereo not drawn)	10µM*	8%	-11	12	-8%
S=c1[nH]nc(COc2ccccc2)n1/N=C/c1ccccc1Cl	5µM*	39%	-5	18	-8%
CC1CCc2c(sc(/N=C/c3cccnc3)c2C(N)=O)C1 (stereo not drawn)	-23%	34%	17	-1	1%
Fc1ccc(C2=NN(c3ccccc3)C(c3ccco3)C2)cc1 (stereo not drawn)	7%[11.5 µM]	i	3	4	-2%
CN(Cc1ccco1)c1ncnc2ccc(-c3ccc4c(c3)OCCO4)cc12	4%	.	.	.	.
CC1(C)OC(=O)C2(Cc3c(F)cccc3N3CCCC32)C(=O)O1 (stereo not drawn)	.	.	-25	10	.
COc1ccc(C2=NN(c3ccccc3)C(c3ccc(OC)c(OC)c3)C2)cc1 (stereo not drawn)	?	i	12	-2	-1%
Cc1ccc(S(=O)(=O)Cc2ccc(C(=O)NCCc3ccccc3)o2)cc1	-4%	4%	-27	81*	-4%
CC(=O)OC[C@]12CC[C@H]3[C@@](C)(CC[C@H]4C(C)(C)CCC[C@]34C)[C@@H]1C[C@H](C1=CC(=O)O[C@@H]1OC(C)=O)O2	40µM*	.	.	.	.
CCOC(=O)CSC1=C(C#N)C(c2ccccc2Cl)C(C(=O)OC)C(=O)N1 (stereo not drawn)	-4%	3%	-1	1	4%
COC(=O)c1ccc(C23CC4(C2)[C@H](CN(Cc2ccc(C(F)(F)F)cc2)[C@@H]4c2ccccc2)C3c2ccccc2)cc1 (stereo partly drawn)	40µM*	-8%	-10	-1	1%
O=C(Cc1ccccc1)NCCSCc1ccccc1	-6%	5%	-10	17	-3%
C=CCn1cnnc1SCC(=O)Nc1cccnc1Cl	-6%	.	-26	-2	.
CCc1nnc(NC(=O)C(CC)CC)s1	40µM*	1%	-4	2	0%
O=C(NCCCCNC(=O)C(F)(F)F)C(F)(F)F	0%	5%	?	-3	-5%
CC(C)CC1NC(=O)N(CC(=O)Nc2ccc(OC(F)F)cc2)C1=O (stereo not drawn)	0%	0%	20	-1	-3%
Cc1ccccc1C(=O)Nc1nnc(CC(=O)N/N=C/c2ccco2)s1	16µM*	5%	2	-1	1%
Cc1oc2ccc(OCc3ccc(Br)cc3)cc2c1C(=O)O	3.5µM*	-2%	3	4	5%
CC1CCCN(c2ccc(C(=O)Nc3cccnc3)cc2[N+](=O)[O-])C1 (stereo not drawn)	-2%	-13%	-3	87*	-1%
Cc1ccc2ccc3c(c2n1)NS(=O)(=O)c1ccc(C(F)(F)F)cc1-3	.	.	4	6	.
CCOC(=O)[C@H]1[C@H]2COc3ccc(OC)cc3[C@@H]2N2C(=O)c3cc(OC)ccc3NC(=O)[C@@]12C	-8%	2%	5	97*	-1%
SMILES	AT treatment	ASM inhibitor	TRPV1 PAM	TRPV1 agonist	PTAP TSG101 blk
CCN(CC)S(=O)(=O)c1ccc(NC(=O)c2ccc(N(C)S(C)(=O)=O)cc2)cc1	.	-8%	-28	25	-6%
CCOC(=O)N1CCC(n2c(SCC(=O)N3CCC(C)CC3)nc3ccccc3c2=O)CC1	6%	1%	-9	81*	-8%
O=C(CSCc1ccc(F)cc1)NCc1ccc(F)cc1	3%	7%	1	?	1%
O=C(N/N=C\c1ccc(F)cc1)c1ccc(F)cc1	0%	3%	-22	82*	-2%
CCC(=O)NC(c1ccc(OC)cc1)c1cc(Cl)c2cccnc2c1O (stereo not drawn)	-1%	-3%	9	84*	-2%
COc1ccc(Nc2cc(C)nc3ccc(OC)cc23)cc1	-1%	-4%	-1	-9	-11%
CCCCc1ccc(NC(=S)Nc2cccnc2)cc1	0%	0%	-10	30	-7%
CCN1C(=NCCN2CCOCC2)N[C@@H](CCc2ccccc2)C(C(=O)OC)=C1C	-10%	.	-9	3	.
O=C(CCSCc1ccccc1F)NCc1ccc(F)cc1	-5%	-1%	6	82*	-1%
Cc1ccccc1OCCn1c(CCNC(=O)C2CCCCC2)nc2ccccc21	.	.	-1	14	.
CC1CC/C(=N/Nc2ccccc2)C(=O)N1 (stereo not drawn)	-7%	2%	?	1	-1%
COc1ccc2nc3c(cc2c1)c(NC(=O)C1CCCO1)nn3CC(C)C (stereo not drawn)	35µM*	i	.	.	-2%
Cc1ccc(CSCC(=O)NCc2ccc(F)cc2)cc1	6%	0%	-2	82*	-4%
COc1ccc(NC(=O)c2cccn2-c2nnc(N3CCCCC3)s2)cc1	.	.	22	3	.
C=CC[C@@H]1Cc2c(Br)ccc(Br)c2[C@@H](CC=C)N1	40µM*	6%	9	-1	0%
CCOC(=O)c1c(NC(=O)COC(=O)c2ccccn2)sc(C(=O)N(C)C)c1C	8%	2%	103*	10	4%
CCOC(=O)[C@H]1[C@H]2COc3ccc(Cl)cc3[C@@H]2N2C(=O)c3ccc(C)cc3NC(=O)[C@@]12C	7%	-3%	?	99*	-2%
CCc1ccc(C(c2ccc(CC)cc2)C(Cl)Cl)cc1	?	-10%	3	4	2%
COc1ccc(NC2c3ccccc3C(=O)N2Cc2ccc3c(c2)OCO3)cc1 (stereo not drawn)	1%	-2%	3	102*	-13%
Cc1cc2c(s1)c1c(C)nn(Cc3ccccc3F)c(=O)c1n2C	8%	.	.	.	.
O=C(COc1cccc2ccccc12)N/N=C/c1ccncc1	2%	-3%	-28	?	0%

Source: PubChem BioAssay
